Assay results: PubChem BioAssay (NCI)
Compounds without any hit were thinned out: in the full panel of roughly 79,000, 15% have a hit. Calls of active or inactive are those of the source. Rule as the data show it: active = growth inhibition above about 70%; inactive = the rest.

How the values were obtained:
[1] = NCI Yeast Anticancer Drug Screen. Data for the rad52 strain (AID 147);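 also: 0% = growth of vehicle-treated control cultures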; conditions: S. cerevisiae rad52 mutant growth inhibition, hits give high values
Procedure, shortened: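 Vehicle-treated cultures served as the reference for growth inhibition of compound-exposed yeast bearing a DNA repair mutation.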

[2] = NCI Yeast Anticancer Drug Screen. Data for the wt1 strain (AID 149);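 also: 0% = growth of vehicle-treated wt1 cultures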; conditions: S. cerevisiae wt1 strain (SPY 50644) growth inhibition, hits give high values
Procedure, shortened: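 Growth inhibition read against vehicle controls after compound exposure of the wt1 yeast strain.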

[3] = NCI Yeast Anticancer Drug Screen. Data for the rad50EPP+ strain (AID 151);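 also: 0% = growth of vehicle-treated control cultures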; conditions: S. cerevisiae rad50 mutant strain, hits give high values
Procedure, shortened: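 In this screen, rad50EPP+ yeast were exposed to compounds. Growth inhibition was scored against vehicle-treated controls.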

[4] = NCI Yeast Anticancer Drug Screen. Data for the rad50 strain (AID 155);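 also: 0% = growth of vehicle-only cultures of the same strain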; conditions: S. cerevisiae rad50 strain growth inhibition, hits give high values
Procedure, shortened: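 Readout: growth inhibition relative to vehicle-treated cultures. Compound exposure was carried out in a genetically defined yeast strain deficient in DNA damage repair.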

[5] = NCI Yeast Anticancer Drug Screen. Data for the mec2-1 strain (AID 157); conditions: S. cerevisiae mec2-1 strain, hits give high values
Procedure, shortened: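 Vehicle-treated cultures served as reference for growth inhibition of compound-exposed mec2-1 yeast.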

[6] = NCI Yeast Anticancer Drug Screen. Data for the rad14 strain (AID 159);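 also: 0% = growth of vehicle-treated control cultures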; conditions: S. cerevisiae rad14 strain growth inhibition, hits give high values
Procedure, shortened: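 Growth inhibition vs vehicle controls; genetically altered yeast strain (DNA damage repair defect) treated with test compounds.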

[7] = NCI Yeast Anticancer Drug Screen. Data for the sgs1 mgt1 strain (AID 161);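 also: 0% = growth of cultures given vehicle only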; conditions: S. cerevisiae sgs1 mgt1 strain, hits give high values
Procedure, shortened: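 Genetically altered yeast, compound exposure, growth inhibition relative to vehicle.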

[8] = NCI Yeast Anticancer Drug Screen. Data for the CLN2oe strain (AID 163);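 also: 0% = growth of vehicle-only control cultures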; conditions: S. cerevisiae CLN2oe strain, hits give high values
Procedure, shortened: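 Inhibition relative to vehicle-treated yeast is reported. Cells: strain with genetic alteration in cell-cycle control, grown with compound.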

[9] = NCI Yeast Anticancer Drug Screen. Data for the cln2 rad14 strain (AID 165);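 also: 0% = growth equal to vehicle treated cultures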; conditions: S. cerevisiae cln2 rad14 strain, hits give high values
Procedure, shortened: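 Each compound was tested on cln2 rad14 yeast. Inhibition of growth was calculated against vehicle-exposed controls.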

[10] = NCI Yeast Anticancer Drug Screen. Data for the bub3 strain (AID 167); conditions: S. cerevisiae bub3 mutant strain, hits give high values
Procedure, shortened: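 Readout: yeast growth inhibition, expressed relative to vehicle-only wells. The test organism is a mutant strain from a panel with lesions in DNA repair or checkpoint genes.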

[11] = NCI Yeast Anticancer Drug Screen. Data for the wt2 strain (AID 169);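 also: 0% = growth of vehicle-treated yeast cultures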; conditions: S. cerevisiae wt2 strain growth inhibition, hits give high values
Procedure, shortened: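 Inhibition of yeast growth was determined after compound treatment, normalised to controls receiving only vehicle.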

[12] = NCI Yeast Anticancer Drug Screen. Data for the mlh1 strain (AID 171);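 also: 0% = growth of vehicle-treated control cultures of the same strain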; conditions: S. cerevisiae mlh1 strain growth inhibition, hits give high values
Procedure, shortened: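 Vehicle-normalised growth inhibition of a repair- or checkpoint-altered yeast strain following compound treatment.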

[13] = NCI Yeast Anticancer Drug Screen. Data for the sgs1 strain (AID 173);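 also: 0% = growth of vehicle-only control cultures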; conditions: S. cerevisiae sgs1 mutant, hits give high values
Procedure, shortened: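 Screen format: yeast with repair or checkpoint alterations, compound exposure, growth read relative to vehicle.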

[14] = NCI Yeast Anticancer Drug Screen. Data for the mlh1 rad18 strain (AID 175); conditions: S. cerevisiae mlh1 rad18 strain growth inhibition, hits give high values
Procedure, shortened: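 Vehicle-treated cultures served as the reference for growth inhibition in a yeast strain carrying DNA damage repair alterations exposed to each compound.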

[15] = NCI Yeast Anticancer Drug Screen. Data for the rad18 strain (AID 177); conditions: S. cerevisiae rad18 mutant growth inhibition, hits give high values
Procedure, shortened: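 Test articles were incubated with altered yeast defective in DNA damage repair. Results are given as inhibition of growth versus vehicle.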

[16] = at 5.0 µM (retest, dose inferred, filed as 0.5)
[17] = at 50.0 µM (retest, dose inferred, filed as 5.0)

Measured: growth inhibition

COC(=O)C1=C(C(=O)OC)C2(C)C=CC1O2 (stereo not drawn)
inactive: [1]; at 1.2 µM -1% | [1]; at 3.7 µM -4% | [1]; at 11.0 µM 21% | [2]; at 1.2 µM 0% | [2]; at 3.7 µM 7% | [2]; at 11.0 µM 30% | [2]; at 33.0 µM 62% | [3]; at 1.2 µM -11% | [3]; at 3.7 µM -34% | [3]; at 11.0 µM -12% | [3]; at 33.0 µM 20% | [3]; at 100.0 µM 19% | [4]; at 1.2 µM -15% | [4]; at 3.7 µM -13% | [4]; [16] -135% | [4]; at 11.0 µM 7% | [4]; [17] 53% | [5]; at 1.2 µM -2% | [5]; at 3.7 µM -1% | [5]; [16] -43% | [5]; at 11.0 µM 1% | [5]; at 33.0 µM 26% | [5]; [17] 43% | [6]; at 1.2 µM 1% | [6]; at 3.7 µM 15% | [6]; at 11.0 µM 17% | [6]; at 33.0 µM 33% | [7]; [16] -55% | [7]; [17] 63% | [8]; at 1.2 µM -7% | [8]; at 3.7 µM -5% | [8]; at 11.0 µM -4% | [8]; at 33.0 µM 15% | [8]; at 100.0 µM 42% | [9]; [16] -46% | [9]; [17] -7% | [9]; at 50.0 µM 19.1% | [10]; at 1.2 µM -9% | [10]; at 3.7 µM -3% | [10]; [16] -62% | [10]; at 11.0 µM 10% | [11]; at 1.2 µM -4% | [11]; at 3.7 µM -3% | [11]; at 11.0 µM 52% | [12]; at 1.2 µM -14% | [12]; at 3.7 µM -10% | [12]; at 11.0 µM -7% | [12]; at 33.0 µM 52% | [13]; at 1.2 µM -4% | [13]; at 3.7 µM -4% | [13]; at 11.0 µM 33% | [14]; [16] -114% | [14]; [17] 48% | [15]; at 1.2 µM -10% | [15]; at 3.7 µM -6% | [15]; at 11.0 µM 10% | [15]; at 33.0 µM 62%
active: [1]; at 33.0 µM 70% | [1]; at 100.0 µM 91% | [2]; at 100.0 µM 93% | [4]; at 33.0 µM 72% | [4]; at 50.0 µM 81.2% | [4]; at 100.0 µM 91% | [5]; at 50.0 µM 86.8% | [5]; at 100.0 µM 87% | [6]; at 100.0 µM 87% | [7]; at 50.0 µM 82.2% | [10]; at 33.0 µM 75% | [10]; [17] 74% | [10]; at 50.0 µM 89.6% | [10]; at 100.0 µM 94% | [11]; at 33.0 µM 91% | [11]; at 100.0 µM 97% | [12]; at 100.0 µM 90% | [13]; at 33.0 µM 84% | [13]; at 100.0 µM 95% | [14]; at 50.0 µM 86.2% | [15]; at 100.0 µM 89%
